# What was measured:
# [1] = molecular target: Sphingosine kinase 1 (Homo sapiens) (UniProt Q9NYA1); settings: at 1 µM;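 note: mean SPHK1 inhibition value reported from the GSK PKIS kinase panel screen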
# [2] = molecular target: T1, Sphingosine kinase 2 (Homo sapiens) (UniProt Q9NRA0); settings: at 0.1 µM
# T1 sequence (whole entry): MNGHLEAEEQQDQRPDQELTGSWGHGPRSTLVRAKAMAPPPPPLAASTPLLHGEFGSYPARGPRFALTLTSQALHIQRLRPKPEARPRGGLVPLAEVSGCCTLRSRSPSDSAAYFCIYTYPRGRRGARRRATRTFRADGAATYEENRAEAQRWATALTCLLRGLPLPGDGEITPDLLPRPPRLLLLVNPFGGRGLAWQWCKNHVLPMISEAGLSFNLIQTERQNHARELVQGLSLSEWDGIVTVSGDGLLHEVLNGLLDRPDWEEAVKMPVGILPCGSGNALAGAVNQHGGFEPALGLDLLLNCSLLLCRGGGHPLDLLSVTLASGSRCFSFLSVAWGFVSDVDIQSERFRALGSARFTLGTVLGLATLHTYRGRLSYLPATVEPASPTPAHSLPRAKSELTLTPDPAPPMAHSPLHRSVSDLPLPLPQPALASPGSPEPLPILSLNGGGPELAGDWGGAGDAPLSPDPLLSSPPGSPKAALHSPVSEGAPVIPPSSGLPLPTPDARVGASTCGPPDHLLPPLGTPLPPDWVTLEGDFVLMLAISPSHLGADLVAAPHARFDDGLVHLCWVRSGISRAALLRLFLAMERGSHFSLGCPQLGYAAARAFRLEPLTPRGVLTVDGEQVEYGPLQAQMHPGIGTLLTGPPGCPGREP
# [3] = molecular target: T1, Sphingosine kinase 2 (Homo sapiens); settings: at 1 µM
# [4] = molecular target: Casein kinase II subunit alpha (Homo sapiens) (UniProt P68400); settings: at 0.1 µM
# [5] = molecular target: Casein kinase II subunit alpha (Homo sapiens) (UniProt P68400); settings: at 1 µM
# [6] = molecular target: T2, Inhibitor of nuclear factor kappa-B kinase subunit alpha (Homo sapiens) (UniProt O15111); settings: at 0.1 µM
# T2 sequence (whole entry): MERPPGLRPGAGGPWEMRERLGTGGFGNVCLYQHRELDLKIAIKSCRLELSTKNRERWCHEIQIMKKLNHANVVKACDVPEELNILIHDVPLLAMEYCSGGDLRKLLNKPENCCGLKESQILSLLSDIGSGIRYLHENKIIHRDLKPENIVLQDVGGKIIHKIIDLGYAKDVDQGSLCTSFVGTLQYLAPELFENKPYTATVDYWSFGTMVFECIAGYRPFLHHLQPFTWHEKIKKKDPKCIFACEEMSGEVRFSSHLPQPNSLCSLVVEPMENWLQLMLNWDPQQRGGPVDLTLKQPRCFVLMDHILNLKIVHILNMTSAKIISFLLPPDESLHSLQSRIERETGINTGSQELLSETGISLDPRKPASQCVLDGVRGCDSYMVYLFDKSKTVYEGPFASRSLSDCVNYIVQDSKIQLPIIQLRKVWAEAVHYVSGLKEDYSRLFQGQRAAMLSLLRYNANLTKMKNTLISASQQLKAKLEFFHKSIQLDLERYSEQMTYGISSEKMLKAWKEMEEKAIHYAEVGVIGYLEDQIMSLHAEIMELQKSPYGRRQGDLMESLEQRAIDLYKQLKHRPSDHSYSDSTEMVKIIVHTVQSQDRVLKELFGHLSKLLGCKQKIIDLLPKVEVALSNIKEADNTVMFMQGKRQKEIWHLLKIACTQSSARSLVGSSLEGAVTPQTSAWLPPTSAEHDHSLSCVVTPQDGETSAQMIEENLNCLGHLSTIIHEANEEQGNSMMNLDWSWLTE
# [7] = molecular target: T2, Inhibitor of nuclear factor kappa-B kinase subunit alpha (Homo sapiens); settings: at 1 µM
# [8] = molecular target: T3, Inhibitor of nuclear factor kappa-B kinase subunit beta (Homo sapiens) (UniProt O14920); settings: at 0.1 µM
# T3 sequence (whole entry): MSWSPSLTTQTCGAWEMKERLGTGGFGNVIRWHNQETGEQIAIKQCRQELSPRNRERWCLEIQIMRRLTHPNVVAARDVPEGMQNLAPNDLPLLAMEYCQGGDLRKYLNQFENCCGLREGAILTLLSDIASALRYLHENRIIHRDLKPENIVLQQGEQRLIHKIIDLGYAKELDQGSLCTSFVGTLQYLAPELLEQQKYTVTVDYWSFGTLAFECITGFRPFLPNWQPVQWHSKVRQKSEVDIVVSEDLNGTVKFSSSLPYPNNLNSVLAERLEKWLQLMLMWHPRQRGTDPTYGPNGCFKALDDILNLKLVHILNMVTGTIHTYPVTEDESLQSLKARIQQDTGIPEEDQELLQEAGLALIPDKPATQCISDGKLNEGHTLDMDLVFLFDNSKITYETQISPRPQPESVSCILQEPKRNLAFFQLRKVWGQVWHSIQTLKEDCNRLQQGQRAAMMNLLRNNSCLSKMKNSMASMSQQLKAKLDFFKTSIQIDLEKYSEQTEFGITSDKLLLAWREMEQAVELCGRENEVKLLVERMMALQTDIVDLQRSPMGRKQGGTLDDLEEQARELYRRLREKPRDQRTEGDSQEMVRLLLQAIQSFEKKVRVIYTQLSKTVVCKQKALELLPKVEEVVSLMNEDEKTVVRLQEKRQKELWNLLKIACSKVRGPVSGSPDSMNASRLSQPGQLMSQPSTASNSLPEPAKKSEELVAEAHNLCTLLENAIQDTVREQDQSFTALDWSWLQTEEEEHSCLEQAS
# [9] = molecular target: T3, Inhibitor of nuclear factor kappa-B kinase subunit beta (Homo sapiens); settings: at 1 µM
# [10] = molecular target: T4, Inhibitor of nuclear factor kappa-B kinase subunit epsilon (Homo sapiens) (UniProt Q14164); settings: at 0.1 µM
# T4 sequence (whole entry): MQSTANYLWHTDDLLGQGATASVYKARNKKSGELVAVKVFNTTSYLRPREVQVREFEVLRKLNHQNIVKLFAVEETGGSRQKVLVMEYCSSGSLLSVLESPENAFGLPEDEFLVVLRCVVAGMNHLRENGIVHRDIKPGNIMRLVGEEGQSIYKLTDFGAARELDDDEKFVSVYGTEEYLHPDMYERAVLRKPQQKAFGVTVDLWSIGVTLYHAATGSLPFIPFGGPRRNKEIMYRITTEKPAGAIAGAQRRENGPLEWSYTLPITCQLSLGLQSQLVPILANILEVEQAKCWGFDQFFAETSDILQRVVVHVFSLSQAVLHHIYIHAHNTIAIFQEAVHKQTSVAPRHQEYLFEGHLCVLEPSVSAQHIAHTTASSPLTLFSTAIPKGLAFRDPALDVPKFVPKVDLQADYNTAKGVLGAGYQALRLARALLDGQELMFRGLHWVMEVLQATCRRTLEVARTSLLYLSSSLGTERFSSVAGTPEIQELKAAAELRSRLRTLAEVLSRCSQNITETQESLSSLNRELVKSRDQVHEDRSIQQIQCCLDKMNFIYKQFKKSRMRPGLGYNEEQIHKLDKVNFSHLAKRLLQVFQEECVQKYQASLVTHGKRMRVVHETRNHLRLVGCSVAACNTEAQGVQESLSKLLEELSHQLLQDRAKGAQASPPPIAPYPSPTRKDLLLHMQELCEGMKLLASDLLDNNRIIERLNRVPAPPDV
# [11] = molecular target: T4, Inhibitor of nuclear factor kappa-B kinase subunit epsilon (Homo sapiens); settings: at 1 µM
# [12] = molecular target: T5, Serine/threonine-protein kinase Nek1 (Homo sapiens) (UniProt Q96PY6); settings: at 0.1 µM
# T5 sequence (whole entry): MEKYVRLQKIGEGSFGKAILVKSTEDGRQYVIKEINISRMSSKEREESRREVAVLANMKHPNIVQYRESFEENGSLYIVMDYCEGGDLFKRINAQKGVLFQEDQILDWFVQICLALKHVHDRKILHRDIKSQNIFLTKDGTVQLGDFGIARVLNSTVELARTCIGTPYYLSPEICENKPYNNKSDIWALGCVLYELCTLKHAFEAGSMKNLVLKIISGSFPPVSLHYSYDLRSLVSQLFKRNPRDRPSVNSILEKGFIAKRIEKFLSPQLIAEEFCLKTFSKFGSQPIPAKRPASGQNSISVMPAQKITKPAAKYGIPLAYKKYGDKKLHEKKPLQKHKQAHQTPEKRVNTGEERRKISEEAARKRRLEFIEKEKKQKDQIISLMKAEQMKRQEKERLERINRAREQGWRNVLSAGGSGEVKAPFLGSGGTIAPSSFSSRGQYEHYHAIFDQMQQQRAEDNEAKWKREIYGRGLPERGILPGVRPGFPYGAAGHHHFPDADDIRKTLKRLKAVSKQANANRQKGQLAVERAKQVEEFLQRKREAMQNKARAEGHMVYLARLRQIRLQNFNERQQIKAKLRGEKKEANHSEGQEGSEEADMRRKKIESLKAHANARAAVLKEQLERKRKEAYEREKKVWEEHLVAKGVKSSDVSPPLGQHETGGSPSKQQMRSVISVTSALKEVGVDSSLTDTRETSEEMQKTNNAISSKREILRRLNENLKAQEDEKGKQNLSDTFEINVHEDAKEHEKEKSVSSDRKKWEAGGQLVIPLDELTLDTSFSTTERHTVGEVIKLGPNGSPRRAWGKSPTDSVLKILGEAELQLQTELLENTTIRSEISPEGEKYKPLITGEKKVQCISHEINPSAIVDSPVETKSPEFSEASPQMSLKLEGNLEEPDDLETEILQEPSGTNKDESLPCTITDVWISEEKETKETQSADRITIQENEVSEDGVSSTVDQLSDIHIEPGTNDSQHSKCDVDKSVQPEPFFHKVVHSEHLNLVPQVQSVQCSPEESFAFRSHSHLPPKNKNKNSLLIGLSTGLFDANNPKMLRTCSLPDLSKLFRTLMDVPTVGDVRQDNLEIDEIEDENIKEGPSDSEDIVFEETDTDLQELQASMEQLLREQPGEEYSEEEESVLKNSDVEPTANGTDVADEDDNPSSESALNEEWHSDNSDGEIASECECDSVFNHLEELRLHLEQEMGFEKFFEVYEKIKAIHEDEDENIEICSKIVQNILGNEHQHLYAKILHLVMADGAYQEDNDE
# [13] = molecular target: T5, Serine/threonine-protein kinase Nek1 (Homo sapiens); settings: at 1 µM
# [14] = molecular target: T6, Serine/threonine-protein kinase Nek2 (Homo sapiens) (UniProt P51955); settings: at 0.1 µM
# T6 sequence (whole entry): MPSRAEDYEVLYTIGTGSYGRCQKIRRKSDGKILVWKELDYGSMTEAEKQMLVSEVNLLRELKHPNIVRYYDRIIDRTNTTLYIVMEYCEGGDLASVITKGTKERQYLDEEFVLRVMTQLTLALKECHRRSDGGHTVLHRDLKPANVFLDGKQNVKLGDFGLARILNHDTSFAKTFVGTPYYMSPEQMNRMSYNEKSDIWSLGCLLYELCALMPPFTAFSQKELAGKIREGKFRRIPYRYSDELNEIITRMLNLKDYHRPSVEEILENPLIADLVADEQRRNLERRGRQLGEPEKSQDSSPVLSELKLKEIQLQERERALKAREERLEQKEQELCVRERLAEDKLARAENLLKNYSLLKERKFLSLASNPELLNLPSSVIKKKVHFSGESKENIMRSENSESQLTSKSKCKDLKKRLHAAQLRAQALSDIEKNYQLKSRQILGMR
# [15] = molecular target: T6, Serine/threonine-protein kinase Nek2 (Homo sapiens); settings: at 1 µM
# [16] = molecular target: Serine/threonine-protein kinase Nek6 (Homo sapiens) (UniProt Q9HC98); settings: at 0.1 µM
# [17] = molecular target: Serine/threonine-protein kinase Nek6 (Homo sapiens) (UniProt Q9HC98); settings: at 1 µM
# [18] = molecular target: Serine/threonine-protein kinase Nek7 (Homo sapiens) (UniProt Q8TDX7); settings: at 0.1 µM
# [19] = molecular target: Serine/threonine-protein kinase Nek7 (Homo sapiens) (UniProt Q8TDX7); settings: at 1 µM
# [20] = molecular target: T7, Serine/threonine-protein kinase Nek9 (Homo sapiens) (UniProt Q8TD19); settings: at 0.1 µM;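 note: reported value is the mean percent inhibition of NEK9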
# T7 sequence (whole entry): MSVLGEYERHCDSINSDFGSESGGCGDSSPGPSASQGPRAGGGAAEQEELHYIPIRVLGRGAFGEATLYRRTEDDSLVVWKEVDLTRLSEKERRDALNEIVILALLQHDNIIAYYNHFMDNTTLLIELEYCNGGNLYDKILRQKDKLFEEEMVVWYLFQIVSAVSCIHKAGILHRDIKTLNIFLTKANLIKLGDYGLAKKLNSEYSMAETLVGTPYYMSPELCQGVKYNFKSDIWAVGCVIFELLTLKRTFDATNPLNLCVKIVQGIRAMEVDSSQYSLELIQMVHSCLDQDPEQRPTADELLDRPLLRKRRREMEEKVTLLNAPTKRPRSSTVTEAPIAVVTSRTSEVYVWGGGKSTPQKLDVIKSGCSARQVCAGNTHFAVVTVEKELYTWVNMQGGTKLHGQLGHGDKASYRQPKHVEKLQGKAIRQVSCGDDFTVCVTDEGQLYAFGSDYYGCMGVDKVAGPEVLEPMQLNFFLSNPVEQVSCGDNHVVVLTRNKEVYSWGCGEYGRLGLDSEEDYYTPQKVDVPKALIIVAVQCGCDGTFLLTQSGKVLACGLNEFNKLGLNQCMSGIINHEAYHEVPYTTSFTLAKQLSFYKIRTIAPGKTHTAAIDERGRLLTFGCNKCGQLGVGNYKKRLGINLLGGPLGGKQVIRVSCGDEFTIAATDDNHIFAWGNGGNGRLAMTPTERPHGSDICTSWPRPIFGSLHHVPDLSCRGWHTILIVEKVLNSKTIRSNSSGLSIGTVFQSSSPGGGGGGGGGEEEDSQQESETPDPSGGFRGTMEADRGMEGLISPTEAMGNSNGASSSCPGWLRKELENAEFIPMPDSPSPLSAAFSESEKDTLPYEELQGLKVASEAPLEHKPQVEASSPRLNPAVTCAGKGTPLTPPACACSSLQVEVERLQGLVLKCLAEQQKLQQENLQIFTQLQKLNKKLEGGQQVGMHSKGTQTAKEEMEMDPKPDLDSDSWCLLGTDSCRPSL
# Serine/threonine-protein kinase Nek7 (Homo sapiens), sequence (Q8TDX7 whole entry, looked up): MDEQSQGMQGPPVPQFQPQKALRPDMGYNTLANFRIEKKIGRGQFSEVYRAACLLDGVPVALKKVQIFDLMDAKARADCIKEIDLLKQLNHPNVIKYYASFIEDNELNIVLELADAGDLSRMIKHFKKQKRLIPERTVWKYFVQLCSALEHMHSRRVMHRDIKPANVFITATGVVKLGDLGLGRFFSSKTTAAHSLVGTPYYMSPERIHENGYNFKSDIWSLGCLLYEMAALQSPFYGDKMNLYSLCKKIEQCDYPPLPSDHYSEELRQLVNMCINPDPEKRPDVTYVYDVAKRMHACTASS
# Serine/threonine-protein kinase Nek6 (Homo sapiens), sequence (Q9HC98 whole entry): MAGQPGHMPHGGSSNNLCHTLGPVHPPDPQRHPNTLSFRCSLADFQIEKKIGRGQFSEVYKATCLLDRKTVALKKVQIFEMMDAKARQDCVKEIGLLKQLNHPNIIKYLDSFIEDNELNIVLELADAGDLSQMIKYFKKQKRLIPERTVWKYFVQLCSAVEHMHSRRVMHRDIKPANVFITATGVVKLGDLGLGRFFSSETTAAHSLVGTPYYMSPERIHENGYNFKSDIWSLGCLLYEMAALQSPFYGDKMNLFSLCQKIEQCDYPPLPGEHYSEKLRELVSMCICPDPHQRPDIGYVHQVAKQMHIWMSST
# Casein kinase II subunit alpha (Homo sapiens), sequence (P68400 whole entry, looked up): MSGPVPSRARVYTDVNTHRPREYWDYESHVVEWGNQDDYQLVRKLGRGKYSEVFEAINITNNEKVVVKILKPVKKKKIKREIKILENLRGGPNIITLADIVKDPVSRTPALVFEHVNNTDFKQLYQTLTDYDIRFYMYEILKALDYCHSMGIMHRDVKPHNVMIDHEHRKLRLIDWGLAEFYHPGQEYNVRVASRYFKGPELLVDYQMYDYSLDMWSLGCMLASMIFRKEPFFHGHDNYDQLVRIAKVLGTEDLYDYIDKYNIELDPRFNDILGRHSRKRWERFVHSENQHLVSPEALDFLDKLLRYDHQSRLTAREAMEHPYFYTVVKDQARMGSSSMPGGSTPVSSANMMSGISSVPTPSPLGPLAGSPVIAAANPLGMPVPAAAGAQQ
# Sphingosine kinase 1 (Homo sapiens), sequence (Q9NYA1 whole entry): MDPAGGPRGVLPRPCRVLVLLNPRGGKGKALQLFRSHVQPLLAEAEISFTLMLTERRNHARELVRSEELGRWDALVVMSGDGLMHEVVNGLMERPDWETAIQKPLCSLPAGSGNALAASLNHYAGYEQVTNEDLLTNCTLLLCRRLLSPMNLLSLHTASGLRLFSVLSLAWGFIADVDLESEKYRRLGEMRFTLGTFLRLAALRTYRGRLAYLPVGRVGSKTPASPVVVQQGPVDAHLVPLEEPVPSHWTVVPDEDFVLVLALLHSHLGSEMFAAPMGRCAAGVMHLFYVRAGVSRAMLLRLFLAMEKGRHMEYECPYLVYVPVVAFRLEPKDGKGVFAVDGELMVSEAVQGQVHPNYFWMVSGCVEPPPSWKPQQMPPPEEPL
structure (smiles),measurement,setting,value
N#Cc1c(NC(=O)c2cccc3ccccc23)sc2c1CCCC2,inhibition,[1],-0.69%
same,inhibition,[2],1.73%
same,inhibition,[3],0.03%
same,inhibition,[4],1.53%
same,inhibition,[5],-0.03%
same,inhibition,[6],5.48%
same,inhibition,[7],6.29%
same,inhibition,[8],3.31%
same,inhibition,[9],2.19%
same,inhibition,[10],4.91%
same,inhibition,[11],1.87%
same,inhibition,[12],1.19%
same,inhibition,[13],1.42%
same,inhibition,[14],3.93%
same,inhibition,[15],4.37%
same,inhibition,[16],3.32%
same,inhibition,[17],1.3%
same,inhibition,[18],5.78%
same,inhibition,[19],3.68%
same,inhibition,[20],5.96%
